Data reported in PubChem BioAssay.
Activity calls are given as the source filed them. Unless noted, how the calls were made is not given here.

Experiments:
[1] = resazurin metabolic signal in HepG2 cells – cell-based, resazurin fluorescence, 24 h, PK04 Diversity Set, profiling panel (AID 1172); conditions: HepG2 viability, higher = more signal; further: test concentration not given here
[2] = budding yeast growth changes without added modifier – OD600, strain BY4716, 24 h, basal condition, primary screen (AID 1173); conditions: S. cerevisiae BY4716 growth, OD600, 24 h; higher = more signal, called active from +8 up or from −8 down
[3] = viability profiling in MM1S myeloma cells – cell-based, resazurin fluorescence, basal, 24 h, PK04 Diversity Set, profiling panel (AID 1174); conditions: higher = more signal, called active from +8 up or from −8 down;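 further: MM1S multiple myeloma cell line; test concentration not given here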
[4] = biological target: Dihydroorotate dehydrogenase (quinone), mitochondrial (Plasmodium falciparum (isolate 3D7)) (UniProt Q08210); experiment: inhibition of P. falciparum DHODH – biochemical, C-terminal His tag, absorbance 600 nm, primary screen (AID 1175); conditions: PfDHODH enzyme, DCIP absorbance 600 nm; higher = more signal, called active from +8 up or from −8 down;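 further: recombinant parasite enzyme with a five histidine tag at its C terminus; test concentration not given here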
Sequence of Dihydroorotate dehydrogenase (quinone), mitochondrial (Plasmodium falciparum (isolate 3D7)) (Q08210 whole entry, looked up): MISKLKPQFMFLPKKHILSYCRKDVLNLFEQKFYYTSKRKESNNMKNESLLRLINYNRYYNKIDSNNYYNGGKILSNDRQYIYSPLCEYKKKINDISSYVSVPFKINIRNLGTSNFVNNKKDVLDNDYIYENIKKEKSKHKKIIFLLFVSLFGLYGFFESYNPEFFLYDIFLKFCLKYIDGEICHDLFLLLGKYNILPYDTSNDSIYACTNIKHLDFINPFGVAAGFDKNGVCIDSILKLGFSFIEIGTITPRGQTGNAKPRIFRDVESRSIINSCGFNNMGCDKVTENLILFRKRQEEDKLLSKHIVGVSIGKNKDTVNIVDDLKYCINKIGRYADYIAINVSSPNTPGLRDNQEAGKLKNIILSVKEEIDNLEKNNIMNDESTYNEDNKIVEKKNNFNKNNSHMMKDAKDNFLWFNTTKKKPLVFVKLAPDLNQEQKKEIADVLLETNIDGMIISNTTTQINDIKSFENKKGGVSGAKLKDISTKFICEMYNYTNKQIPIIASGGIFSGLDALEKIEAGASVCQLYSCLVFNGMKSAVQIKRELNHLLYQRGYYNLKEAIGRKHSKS

[5] = inhibition of PAO1 biofilm formation – strain PAO1, LB-PBS medium, absorbance 600 nm, primary screen (AID 1176); further: test concentration not given here; conditions: P. aeruginosa PAO1 growth/biofilm, A600, 12 h; higher = more signal
[6] = growth modulation of vineyard yeast isolate – strain RM11-1a, OD600, basal, 24 h, primary screen (AID 1177);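 further: cultures grown under basal conditions with no added stressor; test concentration not given here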; conditions: S. cerevisiae RM11-1a growth, OD600, 24 h; higher = more signal, called active from +8 up or from −8 down
[7] = growth of efflux-deficient E. coli DRC39 – strain DRC39, OD650, 24 h, E. coli filamentation inducers, primary screen (AID 1178);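 further: growth measured as culture turbidity by optical density at 650 nm; test concentration not given here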; conditions: E. coli DRC39 acrAB, higher = more signal, called active from +8 up or from −8 down
[8] = growth of efflux-deficient E. coli DRC39 – strain DRC39, OD650, 48 h, E. coli filamentation inducers, primary screen (AID 1179);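 further: screen aims at cell division blockers that make cells filament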; conditions: E. coli DRC39 delta-acrAB growth, higher = more signal, called active from +8 up or from −8 down
[9] = viability profiling in RPMI8226 myeloma cells – cell-based, resazurin fluorescence, basal, 24 h, PK04 Diversity Set, profiling panel (AID 1180); conditions: higher = more signal;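 further: RPMI8826 multiple myeloma cell line at 5000 cells per well; test concentration not given here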
[10] = biological target: E3 ubiquitin-protein ligase XIAP (Homo sapiens) (UniProt P98170); experiment: small molecules binding XIAP protein – biophysical, small-molecule microarray, fluorescence 635 nm, primary screen (AID 1181); conditions: higher = more signal;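 further: score merges 667 nm emission and signal to noise over triplicate slides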
Sequence of E3 ubiquitin-protein ligase XIAP (Homo sapiens) (P98170 whole entry, looked up): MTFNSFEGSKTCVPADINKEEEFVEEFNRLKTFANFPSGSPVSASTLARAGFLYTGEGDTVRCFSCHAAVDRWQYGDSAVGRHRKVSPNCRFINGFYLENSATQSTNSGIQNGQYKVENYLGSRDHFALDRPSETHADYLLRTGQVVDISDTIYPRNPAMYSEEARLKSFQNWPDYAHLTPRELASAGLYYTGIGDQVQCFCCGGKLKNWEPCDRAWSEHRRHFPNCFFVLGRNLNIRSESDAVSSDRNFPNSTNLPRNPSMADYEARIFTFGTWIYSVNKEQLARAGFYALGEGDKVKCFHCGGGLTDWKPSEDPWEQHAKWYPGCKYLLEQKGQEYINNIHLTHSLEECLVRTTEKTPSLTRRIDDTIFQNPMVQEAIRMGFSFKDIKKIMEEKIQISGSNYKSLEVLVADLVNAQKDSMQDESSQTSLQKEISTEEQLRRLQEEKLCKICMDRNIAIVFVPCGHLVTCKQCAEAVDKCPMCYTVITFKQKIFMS

Row | Structure (SMILES) | z-score [1] | z-score [2] | z-score [3] | composite z-score [4] | z-score [5] | z-score [6] | z-score [7] | z-score [8] | z-score [9] | composite z-score [10]
1 | CCc1cc2c(nc1CC)CCN(CCC(C)=NOC(C)CN1CCCc3nc(C)c(C)cc31)C2 (stereo not given) | -0.644 | -0.822 (inactive) | -0.845 (inactive) | 0.244 (inactive) | 0.429 (inactive) | -0.173 (inactive) | 0.278 (inactive) | -1.71 (inactive) | -0.615 | 1.13
2 | CC[C@@H](c1ccccc1)n1c(=O)n2n(c1=O)[C@H]1[C@H](O)[C@@H]3O[C@@H]3C(=NOCC(C)C)[C@H]1CC2 | -0.0871 | 0.747 (inactive) | -0.349 (inactive) | 0.777 (inactive) | -0.413 (inactive) | 0.49 (inactive) | 0.258 (inactive) | -1.31 (inactive) | 0.0402 | -0.0525
3 | COc1ccc(O[C@H]2C=C[C@@H](c3ccccc3)O[C@@H]2COC(=O)CCC(C)=NO[C@H](C)c2cn([C@@H]3COC[C@H]3O)nn2)cc1 | 0.896 | -0.419 (inactive) | -0.191 (inactive) | -4.78 (inactive) | -0.467 (inactive) | -0.572 (inactive) | -1.09 (inactive) | -0.033 (inactive) | 0.18 | -0.138
4 | CCCCc1nc2c(c3c1C[C@H](C)OC3)CN(CCC(C)C)CC2 | -0.165 | -2.07 (inactive) | 0.431 (inactive) | -0.847 (inactive) | 0.332 (inactive) | -0.674 (inactive) | 0.56 (inactive) | -0.104 (inactive) | 1.2 | 0.0133
5 | N#Cc1ccc(NN2C(C(O)c3cc(C(F)(F)F)cc(C(F)(F)F)c3)C=CC3C(=O)N(c4ccccc4)C(=O)C32)cc1 (stereo not given) | -1.75 | -0.102 (inactive) | -0.758 (inactive) | 0.678 (inactive) | 1.14 (inactive) | -0.0165 (inactive) | -1.55 (inactive) | -0.56 (inactive) | -0.409 | 0.0239
6 | COc1ccc(COC(=O)NN=C2C[C@@H](O)[C@@H](O)[C@@H]3[C@@H]4C(=O)N(c5ccc(F)cc5F)C(=O)[C@@H]4CC[C@@H]23)cc1 | 0.631 | 0.64 (inactive) | 0.527 (inactive) | 0.0922 (inactive) | -0.176 (inactive) | 0.968 (inactive) | 0.583 (inactive) | 0.644 (inactive) | 0.635 | -0.173
7 | C[C@@H]1CCC2C(=O)N(Cc3ccccc3)C[C@@H](O)CN2[C@H]1c1ccc(Br)cc1 (stereo not given in full) | 0.644 | -5.68 (inactive) | 0.726 (inactive) | -1.3 (inactive) | 0.924 (inactive) | -1.71 (inactive) | 0.957 (inactive) | -1.25 (inactive) | 0.39 | -0.0009
8 | O=C1NC(=O)C2C1C=CC(C(O)Cc1ccccc1)N2Nc1ccccn1 (stereo not given) | -0.507 | 0.424 (inactive) | -0.164 (inactive) | 0.195 (inactive) | -0.118 (inactive) | -0.979 (inactive) | 0.374 (inactive) | 1.42 (inactive) | -0.448 | -0.136
9 | CC(CCN1CCc2nc(-c3ccccc3)c(-c3ccccc3)cc2C1)=NOC(C)CN1CCCCc2nc(C)c(C)cc21 (stereo not given) | -0.0429 | -2.52 (inactive) | -1.07 (inactive) | 0.187 (inactive) | 0.347 (inactive) | -0.609 (inactive) | 0.789 (inactive) | -0.702 (inactive) | -0.747 | -0.0651
10 | O=C1C2=CC[C@H]3C(=O)N(Cc4ccc5c(c4)OCO5)C(=O)[C@H]3[C@H]2[C@H](O)[C@@H]2O[C@H]12 | -0.522 | -0.105 (inactive) | -0.677 (inactive) | -0.907 (inactive) | 0.0578 (inactive) | -0.491 (inactive) | 0.166 (inactive) | 0.0632 (inactive) | -1.49 | -0.381
11 | CC=CC1=C(CO)[C@H](O)[C@H]2O[C@H]2[C@H]1O | -0.557 | 0.977 (inactive) | -0.667 (inactive) | 0.439 (inactive) | -0.47 (inactive) | 0.618 (inactive) | -0.227 (inactive) | -0.299 (inactive) | 0.0421 | 0.0774
12 | O=C1[C@H]2[C@H]3[C@H](O)[C@H](O)CC(=NOC[C@@H](O)COCc4ccco4)[C@H]3CC[C@H]2C(=O)N1Cc1ccc2c(c1)OCO2 | 0.102 | 0.684 (inactive) | -0.293 (inactive) | -0.566 (inactive) | -0.85 (inactive) | 0.0885 (inactive) | 0.786 (inactive) | 1.11 (inactive) | 0.263 | 0.0049
13 | C=COC[C@H]1CN2[C@@H](CC[C@@H](C)[C@@H]2c2ccc(Br)cc2)C(=O)O1 | 0.524 | -3.11 (inactive) | 0.255 (inactive) | -0.613 (inactive) | 0.523 (inactive) | -2.06 (inactive) | 0.0556 (inactive) | -0.848 (inactive) | -0.555 | -0.209
14 | COC(=O)[C@H](C)NC(=O)CCC1CC(OC(=O)NCCc2ccc(F)cc2)CC2(CCCC(COC(=O)NCC(c3ccccc3)c3ccccc3)O2)O1 (stereo not given in full) | 0.725 | 0.718 (inactive) | 0.476 (inactive) | -0.216 (inactive) | 0.0251 (inactive) | 1.31 (inactive) | 1.06 (inactive) | 0.706 (inactive) | 0.809 | -0.323
15 | C#CCCCON=C1C[C@@H](O)[C@@H](O)[C@@H]2[C@@H]3C(=O)N(c4cccc(Oc5ccccc5)c4)C(=O)[C@@H]3CC[C@@H]12 | 0.32 | -1.13 (inactive) | 0.47 (inactive) | 1 (inactive) | -0.601 (inactive) | -0.293 (inactive) | -0.146 (inactive) | -0.0303 (inactive) | 0.868 | 0.0153
16 | CCOC(=O)[C@H](Cc1ccccc1)NC(=O)CCC1CC(OC(=O)NCCc2ccc(F)cc2)CC2(CCCC(COC(=O)NCC(c3ccccc3)c3ccccc3)O2)O1 (stereo not given in full) | 0.506 | 0.167 (inactive) | -0.874 (inactive) | -0.219 (inactive) | 0.0494 (inactive) | 0.509 (inactive) | 0.565 (inactive) | -0.563 (inactive) | 0.489 | -0.161
17 | CCOC(=O)C1=CCC(c2cc3ccccc3[nH]2)NC1 (stereo not given) | -0.309 | -3.2 (inactive) | -0.79 (inactive) | -0.0148 (inactive) | 0.0083 (inactive) | -0.194 (inactive) | -0.303 (inactive) | -0.391 (inactive) | -0.613 | 0.0418
18 | CN1C(=O)[C@@]2(CCC(=O)OC(C)(C)C)N=C(c3ccc(OCCCO)cc3)O[C@H]2c2ccccc21 | 0.761 | -1.04 (inactive) | -1.82 (inactive) | -0.281 (inactive) | 0.0279 (inactive) | -0.177 (inactive) | 1.2 (inactive) | 0.767 (inactive) | -1.99 | 0.169
19 | COc1ccc(CCNC(=O)[C@@H]2c3ccccc3C(=O)N(c3ccc(C)cn3)[C@H]2c2ccc(CO)cc2)cc1 | 0.594 | -0.742 (inactive) | -0.806 (inactive) | -0.204 (inactive) | 0.525 (inactive) | -0.195 (inactive) | 0.0636 (inactive) | -0.113 (inactive) | 1 | -0.267
20 | COc1cccc([C@H]2Oc3ccc(OC)cc3C(=NOC(C)CN3CCCc4nc(C)c(C)cc43)[C@@H]2O)c1 (stereo not given in full) | -0.948 | -0.872 (inactive) | -0.944 (inactive) | 0.956 (inactive) | -0.136 (inactive) | -0.168 (inactive) | -0.0128 (inactive) | -0.565 (inactive) | -0.948 | 0.271
21 | CO[C@@H]1COC(=O)CC=C[C@@H](C)[C@@H]2C=C[C@@H](O)[C@@H](COC(=O)CC=C[C@H]1C)O2 | 0.234 | -1.29 (inactive) | 0.604 (inactive) | -1.34 (inactive) | 0.683 (inactive) | -2.03 (inactive) | -0.0072 (inactive) | -0.392 (inactive) | -0.501 | 0.0304
22 | CCc1cccc(NC(=O)O[C@H]2[C@H](OC(=O)Nc3ccc4c(c3)OCO4)[C@@H](OC(=O)Nc3ccc4c(c3)OCO4)[C@@H](OC)O[C@@H]2CO)c1 | 1 | 1.04 (inactive) | -0.517 (inactive) | -0.0004 (inactive) | 0.745 (inactive) | 1.88 (inactive) | 1.57 (inactive) | 0.494 (inactive) | -0.36 | -0.173
23 | CC(C)c1ccc(NN2C(C(O)c3ccc4c(c3)OCO4)C=CC3C(=O)N(c4ccccc4)C(=O)C32)cc1 (stereo not given) | -1.13 | -0.791 (inactive) | -0.165 (inactive) | -0.0797 (inactive) | 1.08 (inactive) | 0.266 (inactive) | -0.167 (inactive) | -0.563 (inactive) | -0.191 | 0.0641
24 | CC1CC/C=C\[C@H]2OC34C=CCN(Cn5nnc6ccccc65)C(=O)[C@H]3N(CCO)C(=O)[C@@H]4C2C(=O)O1 (stereo not given in full) | 0.831 | -0.895 (inactive) | 0.869 (inactive) | -0.895 (inactive) | 0.773 (inactive) | -0.943 (inactive) | 0.673 (inactive) | -0.108 (inactive) | 1.04 | 0.235
25 | COc1ccccc1CN1C(=O)c2ccccc2[C@@]2(Cc3ccccc3N(C(C)C)C2=O)[C@@H]1c1ccc(CO)cc1 | -0.643 | 0.439 (inactive) | -0.647 (inactive) | -3.28 (inactive) | 0.376 (inactive) | -1.56 (inactive) | 0.549 (inactive) | 1.14 (inactive) | -0.457 | 0.161
